# From the supplement of paper PMC6518042
# System: Pectobacterium parmentieri SCC3193
# Test: DuctApe activity index (growth/respiration on compound as sole nutrient source, blank-subtracted) (activity index (0-3)); higher = stronger utilization of the compound, active = 3 or more
# Conditions: nutrient role (plate category): carbon
# Description: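 Biolog Phenotype Microarray plates PM1, PM2A (carbon), PM3 (nitrogen) and PM4 (phosphorus/sulfur) inoculated with P. parmentieri SCC3193 in M9-C minimal salts medium with Biolog dye A, and read in the OmniLog for 46 h. Each well was tested in triplicate and the experiment was run twice. DuctApe computed a blank-subtracted activity index (AV, 0-3) from the mean curves; growth is positive at AV >= 3 and negative at AV <= 2.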
row,Structure (SMILES),DuctApe activity index
1,NC(=O)CC[C@H](N)C(=O)O [L-Glutamine],0 (inactive)
2,N[C@@H](C(=O)O)[C@@H](O)[C@H](O)[C@H](O)CO [D-Glucosaminic acid],0 (inactive)
3,O=C(CO)CO [Dihydroxyacetone],1 (inactive)
4,O=C(O)C(=O)O [Oxalic acid],0 (inactive)
5,NCCCC(=O)O [g-Amino-N-Butyric acid],0 (inactive)
6,O=C(O)CC(CC(=O)O)C(=O)O [Tricarballylic acid],0 (inactive)
7,O=P(O)(O)OC[C@H]1OC(O)(CO)[C@@H](O)[C@@H]1O (stereo partly drawn) [D-Fructose-6-Phosphate],3 (active)
8,C[C@@H](N)C(=O)O [D-Alanine],0 (inactive)
9,N[C@@H](CCC(=O)O)C(=O)O [L-Glutamic acid],2 (inactive)
10,CCC(=O)C(=O)O [a-Ketobutyric acid],0 (inactive)
11,N=C(N)NCCC[C@H](N)C(=O)O [L-Arginine],0 (inactive)
12,OC[C@H]1OC(O)[C@@H](O)[C@@H](O)[C@@H]1O (stereo partly drawn) [D-Mannose],3 (active)
13,C[C@H](N)C(=O)O [L-Alanine],0 (inactive)
14,O=C[C@H](O)[C@@H](O)[C@H](O)[C@H](O)COP(=O)(O)O [D-Glucose-6-Phosphate],3 (active)
15,CC(C)C[C@H](N)C(=O)O [L-Leucine],1 (inactive)
16,CCCCCCCC/C=C\CCCCCCCC(=O)OCCOCC(OCCO)C1OCC(OCCO)C1OCCO (centres undefined) [Tween 80],0 (inactive)
17,O=C1CC[C@@H](C(=O)O)N1 [L-Pyroglutamic acid],0 (inactive)
18,NC(=O)C[C@H](N)C(=O)O [L-Asparagine],3 (active)
19,CO[C@H]1O[C@H](CO)[C@@H](O)[C@H](O)[C@H]1O [a-Methyl-D-Glucoside],0 (inactive)

# Same assay, conditions: nutrient role (plate category): nitrogen
row,Structure (SMILES),DuctApe activity index
1,NC(=O)CC[C@H](N)C(=O)O [L-Glutamine],2 (inactive)
2,NCCc1c[nH]cn1 [Histamine],0 (inactive)
3,NCCCC(=O)O [g-Amino-N-Butyric acid],1 (inactive)
4,C[C@@H](N)C(=O)O [D-Alanine],0 (inactive)
5,N[C@@H](CCC(=O)O)C(=O)O [L-Glutamic acid],1 (inactive)
6,O=NO [Nitrite],0 (inactive)
7,N[C@@H]1C(O)O[C@H](CO)[C@@H](O)[C@@H]1O (stereo partly drawn) [D-Mannosamine],2 (inactive)
8,N=C(N)NCCC[C@H](N)C(=O)O [L-Arginine],0 (inactive)
9,C[C@H](N)C(=O)O [L-Alanine],0 (inactive)
10,CC(C)C[C@H](N)C(=O)O [L-Leucine],0 (inactive)
11,Nc1[nH]cnc2ncnc1-2 [Adenine],0 (inactive)
12,CSCC[C@H](N)C(=O)N[C@@H](C)C(=O)O,0 (inactive)
13,O=C1CC[C@@H](C(=O)O)N1 [L-Pyroglutamic acid],0 (inactive)
14,NC(=O)C[C@H](N)C(=O)O [L-Asparagine],2 (inactive)

# Same assay, conditions: nutrient role (plate category): phosphate & sulphur
row,Structure (SMILES),DuctApe activity index
1,O=P(O)(O)CP(=O)(O)O [Methylene Diphosphonic acid],0 (inactive)
2,N[C@@H](CS(=O)(=O)O)C(=O)O [L-Cysteic acid],1 (inactive)
3,O=C(O)[C@H](O)[C@@H](O)[C@H](O)[C@H](O)COP(=O)(O)O [6-Phospho-Gluconic acid],2 (inactive)
4,N[C@@H](COP(=O)(O)O)C(=O)O [O-Phospho-L-Serine],2 (inactive)
5,O=C[C@H](O)[C@@H](O)[C@H](O)[C@H](O)COP(=O)(O)O [D-Glucose-6-Phosphate],2 (inactive)
6,CS(=O)(=O)CC[C@H](N)C(=O)O [L-Methionine Sulfone],0 (inactive)
